Assay outcomes from PubChem BioAssay.
In the library only some 1.6% were active in any assay of this set; here they are far more common.
KCNQ2 enhance: potentiators of rat KCNQ2 potassium channel | O88943 | AID 2239 | hit rate 0.54% among 310,000 | B-score at 10 µM | CHO-K1 KCNQ2, FluxOR thallium flux fluorescence; active compounds read high;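 active means fluorescence ratio B-score at least 3 SD of library B-scores, with initial fluorescence B-score within 3 of them, cut at about 5.3 in these data; same plate scores as AID 2156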;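 further: B-score of peak minus minimum over baseline fluorescence ratio after K+ and Tl+ stimulus; positive B-score means potentiation of KCNQ2 with more thallium influx and brighter signal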
Target sequence (O88943 whole entry, looked up): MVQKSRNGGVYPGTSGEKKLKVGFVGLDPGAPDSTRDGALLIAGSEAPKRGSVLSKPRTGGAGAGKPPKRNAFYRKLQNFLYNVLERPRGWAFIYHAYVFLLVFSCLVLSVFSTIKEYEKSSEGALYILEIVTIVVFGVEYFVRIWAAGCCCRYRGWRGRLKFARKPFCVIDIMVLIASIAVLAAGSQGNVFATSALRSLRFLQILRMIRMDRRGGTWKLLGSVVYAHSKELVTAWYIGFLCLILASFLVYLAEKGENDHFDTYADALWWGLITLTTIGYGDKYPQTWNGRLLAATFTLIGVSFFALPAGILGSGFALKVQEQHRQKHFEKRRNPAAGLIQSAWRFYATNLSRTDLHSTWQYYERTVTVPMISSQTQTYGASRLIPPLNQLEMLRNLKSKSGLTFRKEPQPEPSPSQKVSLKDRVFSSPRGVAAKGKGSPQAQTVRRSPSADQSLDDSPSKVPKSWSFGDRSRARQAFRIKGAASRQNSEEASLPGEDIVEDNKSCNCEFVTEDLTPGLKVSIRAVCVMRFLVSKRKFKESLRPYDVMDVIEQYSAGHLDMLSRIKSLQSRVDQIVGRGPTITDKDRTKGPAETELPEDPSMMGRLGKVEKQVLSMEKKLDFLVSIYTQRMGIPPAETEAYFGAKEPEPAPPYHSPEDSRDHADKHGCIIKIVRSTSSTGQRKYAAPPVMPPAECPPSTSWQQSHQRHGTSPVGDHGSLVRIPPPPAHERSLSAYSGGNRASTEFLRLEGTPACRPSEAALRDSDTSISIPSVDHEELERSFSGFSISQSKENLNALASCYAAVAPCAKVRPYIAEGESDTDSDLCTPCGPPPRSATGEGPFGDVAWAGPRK
KCNQ2 block: KCNQ2 (rat) channel inhibition; CHO-K1 KCNQ2, FluxOR thallium flux, 20 min; active compounds read low; B-score at 10 µM; hit rate 1.1% among 310,000;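 active means fluorescence ratio B-score at most minus 3 library SDs, with starting brightness B-score within 2 library SDs, cut at about -5.5 in these data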
Kir21 conf inh: confirmation of mouse Kir2.1 potassium channel inhibitors; AID 2032; Kir2.1-expressing cells, FluxOR thallium flux fluorescence; active compounds read low; Tl flux remaining, % of negative control (active compounds read low), % at 10 µM; hit rate 41% among 2,300; shares compounds with KCNQ2 enhance;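 active means Primary-screen hit whose thallium flux fell at least 3 control SD below untreated wells in both duplicates, with normal baseline fluorescence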
HEK293 Tl flux: alters thallium flux in parental HEK293 cells, Kir2.1 counter-screen; shares compounds with KCNQ2 enhance; hit rate 19% among 2,300; FluxOR signal as % of negative control (100 = no effect), % at 10 µM; FluxOR thallium flux fluorescence; 0% = unstimulated blank wells; AID 2105;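 active means dye signal at least 3 control SD above or below untreated wells in both duplicates, raw fluorescence within 3, either direction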;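 further: percent is based on the flux ratio of peak minus minimum fluorescence over baseline F0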
CHO-K1 Tl ctr: parental CHO-K1 activity in KCNQ2 potentiator counter-screen; shares compounds with KCNQ2 enhance; parental CHO-K1 cells, FluxOR thallium flux fluorescence; zero = vehicle mean+3SD, 100% = vehicle-minus-blank window; activity increase over 3SD of controls, % at 10 µM; hit rate 43% among 1,200;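 active means signal rise of at least 3 SD above the untreated control mean, in both duplicate wells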;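 further: counter screen of KCNQ2 potentiator hits so any rise reflects channel-independent effects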
KCNQ1 pot spec: selectivity of KCNQ2 potentiators: effect on human KCNQ1 | hit rate 28% among 1,200 | activation over 3SD threshold, % at 10 µM | shares compounds with KCNQ2 enhance | CHO KCNQ1 stable, FluxOR thallium flux fluorescence; beyond 3SD, as % of vehicle-control signal;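 active means fluorescence ratio rise of at least 3 SD of vehicle wells above their mean, in both replicate wells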
KCNQ2 pot conf: confirmation of rat KCNQ2 potassium channel potentiators | hit rate 68% among 1,200 | AID 2287 | potentiation, less the hit threshold, % at 10 µM | CHO-KCNQ2 cells, FluxOR thallium flux fluorescence | shares compounds with KCNQ2 enhance;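 active means fluorescence ratio rising 3 SD or more over the vehicle control mean in both replicates, plus primary screen hit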;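 further: peak minus minimum thallium fluorescence divided by baseline after K/Tl stimulus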
Kir21 spec: tests whether KCNQ2 potentiators also affect mouse Kir2.1; shares compounds with KCNQ2 enhance; HEK293 Kir2.1, FluxOR thallium flux fluorescence; activity over 3SD threshold, % at 10 µM; hit rate 2% among 1,200; AID 2345;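 active means fluorescence ratio rise of at least 3 SD above the vehicle-control mean, seen in both replicates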
KCNQ2 W236L pot: rat KCNQ2 W236L mutant potentiation by KCNQ2 potentiators; CHO KCNQ2-W236L, automated patch clamp current; hit rate 10% among 940; shares compounds with KCNQ2 enhance; current increase over 3SD of negative controls (%), active compounds read high, % at 25 µM;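 active means current increase at least 3 SD of the untreated controls above them in both duplicate recordings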
Large screens that a line does not name were inactive (follow-up assays come after a bar, where shown).

CCCc1nc(SCC(=O)Nc2ccccc2)c2c(=O)n(C)c(=O)n(C)c2n1	none
NC(=O)C1=C[C@H](c2ccc(Br)cc2)C[C@H](OCc2ccc(CO)cc2)O1	none | Kir21 conf inh 45% | HEK293 Tl flux inactive
Cc1ccc(NC(=O)C2CC3CCC2C3)c(Br)c1 (stereo not given)	KCNQ2 enhance 13.7 | Kir21 conf inh inactive | HEK293 Tl flux inactive | CHO-K1 Tl ctr 16.9 | KCNQ1 pot spec inactive | KCNQ2 pot conf 32.0 | Kir21 spec inactive | KCNQ2 W236L pot inactive
C[C@@H]1CC[C@@]2(O[C@@H](CCO)C[C@H](O)[C@H]2O)O1	none
COc1ccc(Nc2nc3c(C)cccc3cc2C#N)c(OC)c1	none (no result: KCNQ2 enhance)
COc1ccc2c(C=O)cn(C)c2c1	none (no result: KCNQ2 enhance)
COc1ccc(-c2csc(NC(=S)NC(=O)c3cccs3)n2)cc1OC	none
COc1ccc(CNC(=O)Cn2c(=O)n(CCC(=O)N3CCCCC3)c(=O)c3sccc32)cc1	none
O=C(c1c(F)cccc1F)N1CCC(O)(c2ccc(F)cc2)CC1	none
COCC(=O)N1CCC(Oc2ccc(C(=O)NCCc3ccncc3)cc2)CC1	none
CCCCCCCn1c(NC(=O)CC)nc2ccccc21	KCNQ2 enhance 10 | Kir21 conf inh inactive | HEK293 Tl flux inactive | CHO-K1 Tl ctr inactive | KCNQ1 pot spec inactive | KCNQ2 pot conf 61 | Kir21 spec inactive | KCNQ2 W236L pot inactive
Cc1ccc(CN2CCC(c3cc(-c4cccs4)n[nH]3)CC2)cc1	none (no result: KCNQ2 enhance) | Kir21 conf inh 26% | HEK293 Tl flux inactive
CC(NS(=O)(=O)OCC(Cl)(Cl)Cl)c1ccc(Br)cc1 (stereo not given)	none (no result: KCNQ2 enhance) | Kir21 conf inh 42% | HEK293 Tl flux inactive
Cc1ccc(N/C=C/C(=O)C(C)(C)C)c(O)c1	KCNQ2 enhance 8.3 | Kir21 conf inh inactive | HEK293 Tl flux inactive | CHO-K1 Tl ctr inactive | KCNQ1 pot spec 2.9 | KCNQ2 pot conf 8.3 | Kir21 spec inactive | KCNQ2 W236L pot inactive
O=C(NC(=S)NCc1ccccc1)c1ccc(Br)o1	KCNQ2 enhance 13 | Kir21 conf inh inactive | HEK293 Tl flux 330% | CHO-K1 Tl ctr inactive | KCNQ1 pot spec inactive | KCNQ2 pot conf 53 | Kir21 spec inactive | KCNQ2 W236L pot inactive
COC(=O)C1=C(C)N(Cc2ccccc2)C(=O)N[C@H]1c1ccccc1	none (no result: KCNQ2 enhance)
N=C1S/C(=C\c2ccc(-c3cccc(Cl)c3)o2)C(=O)N1c1nccs1	KCNQ2 enhance 6.54 | Kir21 conf inh inactive | HEK293 Tl flux inactive | CHO-K1 Tl ctr inactive | KCNQ1 pot spec inactive | KCNQ2 pot conf 6.8 | Kir21 spec inactive | KCNQ2 W236L pot inactive
CCOC(=O)C1CCCN(C(=O)c2cnn3c(C(F)(F)F)cc(-c4ccccc4)nc23)C1 (stereo not given)	none (no result: KCNQ2 enhance)
O=C(CSc1nc(N2CCCCC2)nc(N2CCCCC2)n1)c1ccccc1	KCNQ2 enhance 32 | Kir21 conf inh inactive | HEK293 Tl flux inactive | CHO-K1 Tl ctr inactive | KCNQ1 pot spec 38 | KCNQ2 pot conf 20 | Kir21 spec inactive | KCNQ2 W236L pot inactive
C/C(=N\NC(=S)NCCc1ccccc1)c1ccc(Cl)cc1Cl	KCNQ2 enhance 6.2 | Kir21 conf inh inactive | HEK293 Tl flux inactive | CHO-K1 Tl ctr 12 | KCNQ1 pot spec inactive | KCNQ2 pot conf inactive | Kir21 spec inactive
CC(Nc1nc(N2CCNCC2)nc2ccccc12)c1ccccc1 (stereo not given)	none
CSc1ncc(C(=O)Nc2cccc(C)c2C)c(C)n1	none
COc1ccc(NC(=O)c2ccc(Br)o2)cc1	none
O=S(=O)(NCc1nc2ccccc2[nH]1)c1ccccc1	none (no result: KCNQ2 enhance)
CC(NC(=O)c1cc([N+](=O)[O-])cc([N+](=O)[O-])c1)C1CC2CCC1C2 (stereo not given)	none
O=C(Cc1ccccc1)N/N=C/c1cc(Br)cc(Cl)c1O	KCNQ2 enhance 6.1 | Kir21 conf inh inactive | HEK293 Tl flux inactive | CHO-K1 Tl ctr 4.8 | KCNQ1 pot spec inactive | KCNQ2 pot conf 20 | Kir21 spec inactive | KCNQ2 W236L pot 25%
Cc1sc2nc(SCC(N)=O)n(-c3ccccc3)c(=O)c2c1C	none (no result: KCNQ2 enhance)
COc1cccc(/C=N/n2c(-c3cc(C)[nH]n3)n[nH]c2=S)c1OC	none (no result: KCNQ2 enhance)
COC(=O)c1c(NC(=O)c2cccc(S(=O)(=O)N3CCN(C)CC3)c2)sc(C)c1C	none (no result: KCNQ2 enhance)
N=c1c2c(-c3ccccc3)c(-c3ccccc3)n(Cc3ccco3)c2ncn1Cc1ccco1	KCNQ2 block -6.9 | Kir21 conf inh 54% | HEK293 Tl flux inactive
Cc1ccccc1S(=O)(=O)N(CC(O)CN1C(=O)NC(C)(C)C1=O)c1ccccc1 (stereo not given)	none
C=CCC(CC(O)COCCC)C(=O)NNC(=S)Nc1ccccc1 (stereo not given)	none (no result: KCNQ2 enhance)
Cc1ccc(C(=O)Nc2ccccc2-c2ccccc2)cc1[N+](=O)[O-]	none (no result: KCNQ2 enhance)
O=C(Cc1ccsc1)Nc1ccc(Cl)cc1Cl	none
CCc1nc(SCC(=O)N2CCOCC2)c2c(=O)n(C)c(=O)n(C)c2n1	none
COc1ccc(CCSc2nnc(C3CCCCC3)n2N)cc1	none (no result: KCNQ2 enhance)
Cc1nn(-c2ccccc2)c(Cl)c1CN(C(=O)CCl)c1cccc2ccccc12	none (no result: KCNQ2 enhance)
CN(C(=O)c1ccc(S(=O)(=O)N(C)C)cc1)c1ccc2ccccc2c1	none (no result: KCNQ2 enhance)
Cc1cccc(-n2c(Cc3cc(=O)[nH]c(=O)[nH]3)nnc2SCC(=O)N2CCc3ccccc32)c1	none
Cc1cc(C(=O)CSc2ccc(F)cc2)cc(C)c1O	none
Cc1cc(OCC(O)CN2CCc3ccccc3C2)cc(C(C)C)c1 (stereo not given)	none (no result: KCNQ2 enhance) | Kir21 conf inh 53.0% | HEK293 Tl flux inactive
C[C@H](/C=C/[C@@]1(O)[C@H](C)C[C@H](O)CC1(C)C)O[C@@H]1O[C@H](CO)[C@@H](O)[C@H](O)[C@H]1O	none (no result: KCNQ2 enhance)
